# Tests used:
# [1] = molecular target: POU1 (OCT1 POU domain) (human, UniProt P14859 260-458); assay: EMSA-SELEX-seq; no BOB1; 20 mM Tris-HCl pH 7.6, 140 mM NaCl, 10% glycerol, 0.5 mM EDTA, 0.05% Triton X-100, 0.1 mg/mL BSA, 0.1 mg/mL poly(dI-dC), 5 mM DTT, room temperature, 20 min; high values mean tight binding; conditions: protein: recombinant; dsDNA, one strand shown
# Outline: (§1)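 Binding preference means the percentage of sequenced 8-mers matching a motif pattern. Tagged POU-domain proteins (30 ng), expressed in E. coli BL21, purified under denaturing conditions and renatured, were mixed with 300 ng of a PCR-amplified double-stranded random 35-nt library, with or without 28 ng coactivator protein, for 20 min at RT in 20 μL Tris–HCl pH 7.6 binding buffer. Selection was repeated over four rounds of excising complex bands from native 6% PAGE, eluting and PCR amplification, followed by Illumina sequencing.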
# [2] = molecular target: T1, POU2 (OCT2 POU domain) (human, UniProt P09086 175-386); assay: as above; conditions: protein: recombinant; dsDNA, one strand shown
# T1 sequence: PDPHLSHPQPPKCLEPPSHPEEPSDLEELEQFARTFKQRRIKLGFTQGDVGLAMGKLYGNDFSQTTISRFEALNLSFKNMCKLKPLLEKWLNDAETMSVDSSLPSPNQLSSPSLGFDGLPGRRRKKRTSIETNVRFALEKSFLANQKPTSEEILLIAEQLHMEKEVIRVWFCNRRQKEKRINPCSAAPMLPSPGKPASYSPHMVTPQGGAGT
# Outline: as §1
# [3] = molecular target: POU1 (OCT1 POU domain);BOB1 (OBF1, OCA-B) (human;human, UniProt P14859;Q16633 260-458;1-256, |); assay: EMSA-SELEX-seq; with BOB1 (ternary complex band); 20 mM Tris-HCl pH 7.6, 140 mM NaCl, 10% glycerol, 0.5 mM EDTA, 0.05% Triton X-100, 0.1 mg/mL BSA, 0.1 mg/mL poly(dI-dC), 5 mM DTT, room temperature, 20 min; high values mean tight binding; conditions: protein: recombinant;recombinant; copies: 1;1; dsDNA, one strand shown
# Outline: as §1
# [4] = molecular target: T2, POU2 (OCT2 POU domain);BOB1 (OBF1, OCA-B) (human;human, UniProt P09086;Q16633 175-386;1-256, |); assay: as above; conditions: protein: recombinant;recombinant; copies: 1;1; dsDNA, one strand shown
# T2 sequence 1: T1 sequence
# T2 sequence 2: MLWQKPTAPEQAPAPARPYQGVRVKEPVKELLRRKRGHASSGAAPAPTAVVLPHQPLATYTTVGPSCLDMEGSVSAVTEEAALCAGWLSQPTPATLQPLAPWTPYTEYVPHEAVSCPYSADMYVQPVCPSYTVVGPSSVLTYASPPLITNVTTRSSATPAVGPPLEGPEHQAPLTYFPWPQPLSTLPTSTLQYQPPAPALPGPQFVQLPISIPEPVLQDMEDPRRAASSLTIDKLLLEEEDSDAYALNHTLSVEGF
# Outline: as §1
# POU1 (OCT1 POU domain), sequence (P14859 260-458): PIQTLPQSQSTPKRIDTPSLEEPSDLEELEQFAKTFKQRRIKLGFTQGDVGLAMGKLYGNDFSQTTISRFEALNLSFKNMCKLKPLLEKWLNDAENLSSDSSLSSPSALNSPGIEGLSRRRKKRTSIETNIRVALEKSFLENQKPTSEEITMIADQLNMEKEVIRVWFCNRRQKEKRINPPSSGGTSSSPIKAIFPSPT
Sequence,binding signal [1],binding signal [2],binding signal [3],binding signal [4]
ATCCGAAG,0.0275 % of ANNNNAAN 8-mers,0.0299 % of ANNNNAAN 8-mers,0.0304 % of ANNNNAAN 8-mers,0.0338 % of ANNNNAAN 8-mers
AGTTTAAT,0.129 % of ANNNNAAN 8-mers,0.156 % of ANNNNAAN 8-mers,0.0882 % of ANNNNAAN 8-mers,0.111 % of ANNNNAAN 8-mers
ATCACAAT,0.045 % of ANNNNAAN 8-mers,0.0518 % of ANNNNAAN 8-mers,0.039 % of ANNNNAAN 8-mers,0.0487 % of ANNNNAAN 8-mers
AGCCGAAA,0.0191 % of ANNNNAAN 8-mers,0.0247 % of ANNNNAAN 8-mers,0.0238 % of ANNNNAAN 8-mers,0.0198 % of ANNNNAAN 8-mers
ATGTCAAG,0.0378 % of ANNNNAAN 8-mers,0.0535 % of ANNNNAAN 8-mers,0.0406 % of ANNNNAAN 8-mers,0.052 % of ANNNNAAN 8-mers
AAGGTAAT,0.122 % of ANNNNAAN 8-mers,0.163 % of ANNNNAAN 8-mers,0.0925 % of ANNNNAAN 8-mers,0.128 % of ANNNNAAN 8-mers
ATTTAAAA,0.303 % of ANNNNAAN 8-mers,0.299 % of ANNNNAAN 8-mers,0.178 % of ANNNNAAN 8-mers,0.137 % of ANNNNAAN 8-mers
AGGTTAAT,0.174 % of ANNNNAAN 8-mers,0.216 % of ANNNNAAN 8-mers,0.0921 % of ANNNNAAN 8-mers,0.108 % of ANNNNAAN 8-mers
AGTGAAAC,0.0282 % of ANNNNAAN 8-mers,0.0178 % of ANNNNAAN 8-mers,0.0324 % of ANNNNAAN 8-mers,0.0206 % of ANNNNAAN 8-mers
AGTGGAAA,0.0542 % of ANNNNAAN 8-mers,0.0512 % of ANNNNAAN 8-mers,0.0718 % of ANNNNAAN 8-mers,0.052 % of ANNNNAAN 8-mers
ATGATAAC,0.0339 % of ANNNNAAN 8-mers,0.0489 % of ANNNNAAN 8-mers,0.0332 % of ANNNNAAN 8-mers,0.0479 % of ANNNNAAN 8-mers
AGGGGAAA,0.101 % of ANNNNAAN 8-mers,0.0794 % of ANNNNAAN 8-mers,0.109 % of ANNNNAAN 8-mers,0.0826 % of ANNNNAAN 8-mers
ATTTAAAC,0.137 % of ANNNNAAN 8-mers,0.161 % of ANNNNAAN 8-mers,0.117 % of ANNNNAAN 8-mers,0.109 % of ANNNNAAN 8-mers
ATTCTAAG,0.0747 % of ANNNNAAN 8-mers,0.0857 % of ANNNNAAN 8-mers,0.0593 % of ANNNNAAN 8-mers,0.0702 % of ANNNNAAN 8-mers
ATGGTAAG,0.0984 % of ANNNNAAN 8-mers,0.127 % of ANNNNAAN 8-mers,0.071 % of ANNNNAAN 8-mers,0.09 % of ANNNNAAN 8-mers
AGCGTAAG,0.0214 % of ANNNNAAN 8-mers,0.0293 % of ANNNNAAN 8-mers,0.0215 % of ANNNNAAN 8-mers,0.0338 % of ANNNNAAN 8-mers
AGGTAAAG,0.0801 % of ANNNNAAN 8-mers,0.0708 % of ANNNNAAN 8-mers,0.116 % of ANNNNAAN 8-mers,0.071 % of ANNNNAAN 8-mers
AAGACAAC,0.0168 % of ANNNNAAN 8-mers,0.019 % of ANNNNAAN 8-mers,0.0195 % of ANNNNAAN 8-mers,0.0157 % of ANNNNAAN 8-mers
AGATGAAT,0.119 % of ANNNNAAN 8-mers,0.171 % of ANNNNAAN 8-mers,0.0765 % of ANNNNAAN 8-mers,0.09 % of ANNNNAAN 8-mers
ATTGGAAG,0.0309 % of ANNNNAAN 8-mers,0.0547 % of ANNNNAAN 8-mers,0.0371 % of ANNNNAAN 8-mers,0.0438 % of ANNNNAAN 8-mers
ATCGAAAA,0.0511 % of ANNNNAAN 8-mers,0.0564 % of ANNNNAAN 8-mers,0.0441 % of ANNNNAAN 8-mers,0.0454 % of ANNNNAAN 8-mers
AGTCGAAT,0.061 % of ANNNNAAN 8-mers,0.0604 % of ANNNNAAN 8-mers,0.0468 % of ANNNNAAN 8-mers,0.0611 % of ANNNNAAN 8-mers
AAATCAAG,0.098 % of ANNNNAAN 8-mers,0.0926 % of ANNNNAAN 8-mers,0.132 % of ANNNNAAN 8-mers,0.128 % of ANNNNAAN 8-mers
ACTGAAAG,0.0172 % of ANNNNAAN 8-mers,0.0196 % of ANNNNAAN 8-mers,0.0273 % of ANNNNAAN 8-mers,0.0231 % of ANNNNAAN 8-mers
ACGCGAAC,0.0103 % of ANNNNAAN 8-mers,0.0121 % of ANNNNAAN 8-mers,0.0109 % of ANNNNAAN 8-mers,0.0165 % of ANNNNAAN 8-mers
AGTGTAAT,0.085 % of ANNNNAAN 8-mers,0.104 % of ANNNNAAN 8-mers,0.0679 % of ANNNNAAN 8-mers,0.0867 % of ANNNNAAN 8-mers
AGGGGAAT,0.11 % of ANNNNAAN 8-mers,0.121 % of ANNNNAAN 8-mers,0.089 % of ANNNNAAN 8-mers,0.11 % of ANNNNAAN 8-mers
ATGGCAAC,0.0263 % of ANNNNAAN 8-mers,0.0219 % of ANNNNAAN 8-mers,0.0297 % of ANNNNAAN 8-mers,0.0264 % of ANNNNAAN 8-mers
AGCCGAAT,0.0313 % of ANNNNAAN 8-mers,0.0368 % of ANNNNAAN 8-mers,0.0281 % of ANNNNAAN 8-mers,0.033 % of ANNNNAAN 8-mers
AACATAAG,0.0694 % of ANNNNAAN 8-mers,0.0731 % of ANNNNAAN 8-mers,0.041 % of ANNNNAAN 8-mers,0.0396 % of ANNNNAAN 8-mers

# Source: PMC10812921, “Transcriptional Coactivator BOB1 (OBF1, OCA-B) Modulates the Specificity of DNA Recognition by the POU-Domain Factors OCT1 and OCT2 in a Monomeric Configuration”
